In all, about 15,000 sequences went through this assay and about 800 (5.3%) were called active. No stated cut-off is given here; in the data, active = GI50 up to about 1.1 µM and inactive = higher. Not all results are given here. Potency and affinity values are given separately.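 Compound exposure: 48 hours, 5 concentrations, 96-well plates. GI50 is the concentration that inhibits growth by half.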

Results on ten substances are retold here after ChEMBL document CHEMBL1201862, “PubChem BioAssay data set” (2004).

The test has as its system DMS-114. Briefly: NCI tumour cell line growth inhibition, 48 h.
Substance “[Bis(aminomethyl)tetramethylenesilane]dichloropaltinum(II), CHEMBL2146205” registered a GI50 of 5.89 µM.

The substance “[Bis(aminomethyl)diethylsilane]tetrachloroplatinum(IV), CHEMBL2146203” displayed a GI50 of 2.23 µM.

Turning to “cis-Bis[[(trimethylsilyl)methyl]amino]tetrachloroplatinum(IV), CHEMBL2146191”, the GI50 came to 4.09 µM.

In turn, “[Bis(aminomethyl)pentamethylenesilane]dichloropaltinum(II), CHEMBL2146202” registered a GI50 of 4.01 µM.

Regarding “[Bis(aminomethyl)dimethylsilane]dichloroplatinum (II), CHEMBL2146201”, the GI50 is 12 µM.

Take “[Bis(aminomethyl)pentamethylenesilane]tetrachloropaltinum(IV), CHEMBL2146204”: the GI50 amounted to 2 µM.

The substance “[Bis(aminomethyl)ethylmethylsilane]tetrachloroplatinum(IV), CHEMBL2146192” showed a GI50 of 1.17 µM.

In turn, “mu-(1,7-nanodiamine-N,N')bis-(cis-aminedichloroplatimum (II)), CHEMBL2146215” had a GI50 of 6.18 µM.

“[Bis(aminomethyl)dimethylsilane]tetrachloroplatinum(IV), CHEMBL2146190” had a GI50 of 1.38 µM.

“[Bis(aminomethyl)tetramethylenesilane]tetrachloropaltinum(IV), CHEMBL2146189” showed a GI50 of 1.91 µM.
